# Screens as filed in PubChem.
# IL-1B inflam inh: inflammasome signaling inhibition, IL-1 beta readout; actives 4.7% (n = 360,000); activity change, % at 57.5 µM; THP-1 LPS/ATP IL-1B secretion, AlphaLISA, 16 h; stronger effect = lower value; in the data active = activity change below about -50%; inconclusive = mostly about -30% to -49%
#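 THP-1 cells pretreated 1 hr with compounds (up to 57.5 uM final), then stimulated with LPS (250 ng/mL final) plus ATP (1.25 mM final); secreted IL-1B measured by AlphaLISA after 16 hr, decreased signal indicating inhibition.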
# DT40 TDP1 CPT: DT40-hTDP1 cell growth loss with CPT; chicken DT40 Tdp1-/-;hTDP1 cells + 20 nM CPT, ATP luminescence, 48 h; Potency, µM (highest dose often 46.2 µM), usual class: inhibitors; actives 12% (n = 420,000); note: nearly all actives have a fitted effect of over 55% in size
#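 Cell growth measured by CellTiter-Glo luminescence after a minimum 48 h, 37 C compound exposure with 20 nM CPT in Tdp1-knockout DT40 cells stably expressing hTDP1, seeded 400/well; qHTS titration format.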
# RORg inh: blocks mouse ROR gamma transcriptional activity; P51450; Drosophila S2 Gal4-RORgamma UAS-luciferase reporter, 20 h; Potency, µM (titrated, usually from 53.6 µM), usual class: inhibitors; actives 5.4% (n = 310,000); note: nearly all actives have a fitted effect of over 60% in size
# Target sequence (P51450 whole entry, looked up, the tested form may be a part): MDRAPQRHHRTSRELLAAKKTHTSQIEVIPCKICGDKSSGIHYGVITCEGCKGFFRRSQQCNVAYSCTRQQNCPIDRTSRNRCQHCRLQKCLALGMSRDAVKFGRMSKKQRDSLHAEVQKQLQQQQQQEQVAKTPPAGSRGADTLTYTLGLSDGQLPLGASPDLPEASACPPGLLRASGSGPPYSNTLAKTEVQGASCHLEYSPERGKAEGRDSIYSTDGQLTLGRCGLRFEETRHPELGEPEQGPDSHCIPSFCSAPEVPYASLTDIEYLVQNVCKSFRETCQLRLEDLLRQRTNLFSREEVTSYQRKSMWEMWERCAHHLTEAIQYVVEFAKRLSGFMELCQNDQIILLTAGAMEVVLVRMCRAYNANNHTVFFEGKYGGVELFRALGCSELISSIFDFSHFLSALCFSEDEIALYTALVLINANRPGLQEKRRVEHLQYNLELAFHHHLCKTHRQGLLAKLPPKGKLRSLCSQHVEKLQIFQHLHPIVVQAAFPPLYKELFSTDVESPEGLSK
#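 Stable Schneider cell line, Gal4 DNA-binding domain fused to ROR gamma, UAS-luciferase. Cmpd 1 hr RT → CuSO4 700 uM final → 20 hr RT → luciferase reagent 10 min → luminescence.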
# TDP1 cell noCPT: qHTS for Inhibitors of human tyrosyl-DNA phosphodiesterase 1 (TDP1): qHTS in cells in absence of CPT | AID 686978, 2013 | actives 15% (n = 420,000) | Potency, µM (highest dose often 46.2 µM), hits mostly inhibitors | DT40 Tdp1-/- hTDP1 cells, no CPT, ATP luminescence, 48 h; note: nearly all actives have a fitted effect of over 55% in size
#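 A cellular qHTS used chicken DT40 cells lacking endogenous Tdp1 but carrying stably transfected human TDP1. Compounds were applied without camptothecin, and cell growth kinetics were judged by ATP-dependent luminescence after ≥48 hr.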
# LDHA inh: blocks human lactate dehydrogenase A. activity change, % (values are at about 110 or 230 µM). purified LDHA, NADH/diaphorase-resazurin fluorescence; stronger effect = lower value. AID 1347041. actives 0.15% (n = 480,000). P00338; in the data active = activity change below about -30%; inconclusive = mostly about -25% to -30%
#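 LDH5 2 nM; NADH 0.06 mM, pyruvate 0.2 mM; 200 mM Tris pH 7.4, EDTA, Tween-20; 5 min RT. Detection: diaphorase 0.133 mg/mL + resazurin 37 µM, fluorescence ex540/em590 at 0 and 20 min; normalized to enzyme-free and DMSO wells.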
# VP16 counter: counter-screen for ROR gamma inhibitors: Gal4-VP16 reporter; Potency, µM (top dose mostly 53.6 µM), actives largely listed as inhibitors; AID 2546; actives 3.5% (n = 310,000); Drosophila S2 Gal4-VP16 UAS-luciferase, luminescence, 20 h;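 note: Gal4-VP16 expression switched on by copper sulfate through the metallothionein promoter; nearly all actives have a fitted effect of over 50% in size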
# A number is an active result; . = inactive; ? = inconclusive; / = no result shown; ! = not confirmed by another sample; [ ] = another dose, or the depositor's remark. Most compounds without a hit are left out; they make up all but 18% or so of the library. Unless noted, calls come from the whole dose curve; as a rule, active = well fitted curve in the direction sought with a large enough effect; inconclusive = small, poorly fitted or top-dose-only effect, or another doubt; inactive = no such curve, though single readings can be large; an effect the other way counts as inactive or inconclusive.
SMILES,IL-1B inflam inh,DT40 TDP1 CPT,RORg inh,TDP1 cell noCPT,LDHA inh,VP16 counter
C[C@@H](N)Cn1ccc2cc(F)c(Cl)cc21,/,.,.,?,/,.
O=C(CN1CC=C(c2ccccc2)CC1)Nc1cc(Cl)ccc1Cl,.,?,.,16.4µM,.,.
CC(C)(C)[C@]1(O)C[C@@H]2OC(=O)CC23C(=O)O[C@@H]2OC(=O)[C@H](O)C231 (stereo partly specified),/,/,.,/,/,.
CC(C)CCCC(C)C1CCC2C3CC(O)[C@@]4(O)CC(O)CC[C@@]4(C)C3CC[C@@]12C (stereo partly specified),/,?,.,18µM,/,.
C/C=C(\C)C(=O)N[C@@H](c1ccccc1)[C@@H](O)C(=O)O[C@H]1C[C@@]2(O)[C@@H](OC(=O)c3ccccc3)C3[C@](C)(C(=O)[C@H](O)C(=C1C)C2(C)C)[C@@H](O)C[C@H]1OC[C@@]31OC(C)=O (stereo partly specified),.,0.0461µM,?,0.164µM,.,.
CNCCc1ccc(O)c(O)c1,.,8.2µM,/,5.17µM,.,/
Cc1nc2cc(-c3cccc(F)c3)nn2c(C)c1CCC(=O)N1CCC2(CC1)OCCO2,.,16.4µM,?,?,.,.
O=c1[nH]c(=S)n(Cc2ccc(F)cc2)c(O)c1/C=N/N1CCCCC1,.,.,11.2µM,?,.,?
CCNC(=O)C1CCCN(Cc2cc(C(F)(F)F)ccc2Cl)CC1 (stereo unspecified),.,25.9µM,/,?,.,/
c1ccc(CCN2CCCC2)cc1,/,.,/,.,/,/
Cn1c(=O)oc2cc(S(=O)(=O)N3CCC(C(=O)N4CCN(c5ccc(F)cc5)CC4)CC3)ccc21,.,25.9µM,.,9.2µM,.,.
CC1(C)CC(CCNCc2ccc3c(c2)OCO3)(Cc2ccccc2)CCO1 (stereo unspecified),-96,?,.,18µM,.,.
O=c1[nH]c(=S)n(CCC2=CCCCC2)c(O)c1C=NC1CCN(Cc2ccccc2)CC1,.,20.6µM,.,?,.,.
CC(Oc1ccccc1)C(=O)Nc1ccc(C(=O)OCc2cc(=O)n3nc(C4CC4)sc3n2)cc1 (stereo unspecified),/,?,/,?,.,/
O.O.O.O=C([O-])C(O)C(O)C(=O)[O-].O=C([O-])C(O)C(O)C(=O)[O-].[K+].[K+].[Sb].[Sb] (stereo unspecified),/,.,/,.,/,/
CCCCc1ccc(NC(=O)c2cccn(Cc3ccc(Cl)cc3)c2=O)cc1,/,.,/,.,.,/
COc1ccc(NC(=O)c2sc3nc4c(cc3c2N)N2CCC4CC2)cc1OC,/,?,/,26µM,.,/
CCOc1cccc(CNCCc2ccc(OC)cc2)c1,/,/,/,/,.,/
COc1cc(C)c(C(=O)CC(=O)c2c(C)cc(OC)cc2C)c(C)c1,.,14.6µM,/,11.6µM,.,/
Cc1ccc(N2CC(C(=O)Nc3cc(S(=O)(=O)N4CCCCC4)ccc3C)CC2=O)cc1 (stereo unspecified),.,?,/,5.8µM,.,/
CCCCCCCCN1C(=O)[C@H](CC(=O)N2CCCCC2)C[C@@]2(C(=O)OCC)CCCC=C12,?,7.31µM,/,5.8µM,.,/
c1ccc(-n2nnnc2C2(NC3CCCCC3)CCCCC2)cc1,/,/,/,/,.,/
COc1ccc(/C=C/[N+](=O)[O-])cc1OC,/,/,/,/,.,/
O=C1C(=Cc2ccccc2)N2CCC1CC2,.,.,/,.,.,/
CN(C)CCn1cnc2ccccc21,.,.,.,.,.,.
SMILES,IL-1B inflam inh,DT40 TDP1 CPT,RORg inh,TDP1 cell noCPT,LDHA inh,VP16 counter
CCN(c1ccccc1)S(=O)(=O)c1ccc(C(=O)NC2CCCCC2)cc1,.,?,/,16µM,.,/
COc1ccc(C(C#N)C(C)=O)cc1OC (stereo unspecified),/,/,/,/,.,/
O=c1[nH]c2ccccc2n1C1CCN(Cc2ccc(-c3nc4ccccc4nc3-c3ccccc3)cc2)CC1,.,11.6µM,/,14.6µM,.,/
O=C1NC(=O)C(=Cc2ccccc2OCCOc2ccc([N+](=O)[O-])cc2)C(=O)N1,?,?,.,?,-81,.
CN(C)C(CSS(=O)(=O)c1ccccc1)CSS(=O)(=O)c1ccccc1,/,/,/,/,.,/
Cc1cc(C(=O)OCC(=O)Nc2ccccc2Br)c(C)n1C(C)C,/,/,/,/,.,/
CCOC(=O)c1c(C)n(Cc2ccccc2)c2ccc(OC(C)=O)cc12,/,/,/,/,.,/
CCCCCCCCN1C(=O)[C@H](CC(=O)NCCCC)C[C@@]2(C(=O)OCC)CCCC=C12,.,9.2µM,/,11.6µM,.,/
Nc1ccc(Br)cc1C(=O)c1ccccc1Cl,/,/,/,/,.,/
COc1ccc(CC(=O)NC(=S)NNC(=O)COc2c(C)cccc2C)cc1,.,16.4µM,12.6µM,16.4µM,.,.
CN(C)CCCOc1nn(Cc2ccccc2)c2ccccc12,.,?,.,23.1µM,.,.
COC(=O)C1=C(c2ccc(-c3ccccc3)c(F)c2)C[C@@H]2CC[C@H]1N2C(=O)NCCOc1ccc(OC)cc1,.,14.6µM,/,14.6µM,.,/
CC(CC(C)(C)N1CC1)=NO,.,2.91µM,/,3.26µM,.,/
CC(=O)N1CCN(c2ccc(OCC3CO[C@@](Cn4ccnc4)(c4ccc(Cl)cc4Cl)O3)cc2)CC1 (stereo partly specified),/,7.3µM,.,6.5µM,/,?
Cc1ccccc1-c1nc(CS(=O)CC(=O)N2CCC3(CC2)OCCO3)c(C)o1 (stereo unspecified),.,.,.,.,.,.
C/C(=N\OC(=O)NC(C)C)c1sc(-c2ccc(Cl)cc2)nc1C,.,?,.,18µM,.,.
CCN(CC)C(=O)c1ccc(NC(=O)c2cc3cc(F)ccc3[nH]2)cc1,/,/,/,/,.,/
CC(=O)OC1CC(OC2C(O)CC(OC3C(O)CC(OC4CCC5(C)C(CCC6C5CCC5(C)C(C7=CC(=O)OC7)CCC65O)C4)OC3C)OC2C)OC(C)C1OC1OC(CO)C(O)C(O)C1O (stereo unspecified),-71,0.58µM,/,0.41µM,.,/
Cc1ccsc1-c1nc(CSCC(=O)N2CCC3(CC2)OCCO3)c(C)o1,.,23µM,.,16µM,.,.
O=C(Nc1ccc(Br)cc1)c1ccc(F)c(S(=O)(=O)N2CCCc3ccccc32)c1,/,11.6µM,/,8.2µM,.,/
Cc1cc2ccccc2n1CCNC(=O)COc1ccccc1,.,?,.,?,.,.
COc1ccccc1-c1nn2c(=O)cc(CN3CCN(C(=O)Nc4ccc(C)cc4Cl)CC3)nc2s1,/,14.6µM,/,6.51µM,.,/
N#Cc1ccc(CN2CCN(C(=O)Cc3n[nH]c(=O)c4ccccc34)CC2)cc1,/,/,/,/,.,/
Cc1oc(-c2ccccc2F)nc1CS(=O)(=O)CC(=O)N1CCN(c2cccc(C(F)(F)F)c2)CC1,/,?,/,?,.,/
COc1ccc(OCC(=O)N2CCN(Cc3ccc4c(c3)OCO4)CC2)cc1,.,.,.,.,.,.
